Measurements taken from PubChem BioAssay AID1861 (The Scripps Research Institute Molecular Screening Center, 2009).
The campaign covered roughly 290,000 compounds. About 3,100 (1.1%) were called active. The entries come from a sample that favours actives as a whole. Values without a mark were called inactive. Rule as the data show it: active = inhibition above about 16% (passing the limit was not always enough); inactive = the rest.

Target: Neuropeptides B/W receptor type 1 (Homo sapiens) (UniProt P48145)
Sequence (P48145 whole entry, looked up): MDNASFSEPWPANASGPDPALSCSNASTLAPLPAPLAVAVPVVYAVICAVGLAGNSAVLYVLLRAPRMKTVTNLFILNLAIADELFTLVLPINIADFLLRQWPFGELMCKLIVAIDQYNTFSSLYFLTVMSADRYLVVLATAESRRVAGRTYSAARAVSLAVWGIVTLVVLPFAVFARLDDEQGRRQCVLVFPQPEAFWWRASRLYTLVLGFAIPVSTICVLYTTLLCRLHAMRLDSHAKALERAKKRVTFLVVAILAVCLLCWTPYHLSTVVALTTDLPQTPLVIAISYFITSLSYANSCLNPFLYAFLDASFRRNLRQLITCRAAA
Assay: GPR7 receptor antagonists, primary screen, cell-based, fluorescence, single concentration (AID 1861);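 also: cells stimulated with the agonist NPW; 0% = agonist with vehicle and 100% = vehicle without agonist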
Settings: GPR7-expressing cells, fluorescence antagonist assay; at 4.4 µM; stronger effect = higher value

Point of comparison: CCOC(=O)C1Sc2[nH]c(=O)sc2C(c2ccc(Cl)cc2)C1C(=O)OCC (centres undefined), inhibition -3.9%. Against it:
- CS(=O)(=O)N1CCc2nc(-c3ccccc3)sc2C1 — lower, -4.29%
- C=CCSc1nnc(NC(=O)c2ccc(NC(C)=O)cc2)s1 — lower, -10.1%
- CC(=O)c1cccc(NC(=O)c2ccncc2)c1 — lower, -7.93%
- CCSc1nsc(NC(=O)Nc2ccccc2OC)n1 — higher, 0.35%
- C=C(C)C(=O)Nc1cccc(C(C)=O)c1 — lower, -8.07%
- Cc1ccc(S(=O)(=O)NCc2ccc(C(=O)NC3CCC(C)CC3)cc2)cc1 (centres undefined) — lower, -11.8%
- COC(=O)c1ccc(CN2CCCC(C(=O)Nc3cccc(-n4cnnn4)c3)C2)cc1 (centres undefined) — higher, -3.8%
- Cc1cc(C)c(C(=O)CSc2nc(C)cc(=O)[nH]2)c(C)c1 — higher, 5.17%
- COc1ccc(C2CC(c3ccc(C)cc3)Nc3ncnn32)cc1 (centres undefined) — higher, 3.36%
- COc1ccc(C2CC(c3ccccc3)Nc3ncnn32)cc1 (centres undefined) — higher, 12.2%
- Brc1ccccc1CN1CCC(Cc2ccccc2)CC1 — lower, -13.6%
- COc1ccc(Cn2c(C)c(C)c(C#N)c2NC(=O)Nc2ccc(F)cc2)cc1 — lower, -4.33%
- COc1cccc(/C=C2/SC(=S)N(CC(=O)NC3C=CS(=O)(=O)C3)C2=O)c1 (centres undefined) — higher, -2.21%
- Cc1nc2ccc(S(=O)(=O)N(C)CC(=O)NC(C)c3ccccc3)cc2s1 (centres undefined) — higher, 2.55%
- COCCN1C(=O)C(=O)/C(=C(/O)c2ccc(S(=O)(=O)N3CCCCC3)cc2)C1c1ccc(OC)c(OC)c1 (centres undefined) — lower, -6.88%
- COC(=O)c1cc(N2CCNCC2)nc2ccccc12 — higher, 1.6%
- COc1ccccc1CC(=O)NCCc1c[nH]c2ccccc12 — higher, -0.98%
- COc1ccc(S(=O)(=O)NCCc2c[nH]c3ccccc23)cc1OC — lower, -6.73%
- O=C(CN1CCC(NC(=O)Nc2ccccc2)CC1)Nc1cccc([N+](=O)[O-])c1 — higher, -1.48%
- CC(NC(=O)c1cc(=O)[nH]c2ccccc12)c1ccc(F)cc1F (centres undefined) — higher, 0.31%
- CC(C)CC(CCc1ccccc1)OS(N)(=O)=O (centres undefined) — lower, -8.91%
- Cc1cccc(NC(=O)c2ccc3nsnc3c2)c1C — higher, 4.08%
- Cc1nc(C)c(C(=O)Nc2cccc(C)c2C)o1 — higher, 1.66%

With C=CCSc1nsc(NC(=O)Nc2cccc(C(C)=O)c2)n1 the inhibition was 32.5% (active).
With CCSc1nsc(NC(=O)Nc2cccc(C(C)=O)c2)n1 the inhibition was 37.1% (active).
With Clc1ccc(C2CC(c3cccs3)n3ncnc3N2)cc1Cl (centres undefined) the inhibition was 24.9% (active).
For COc1cccc(CNCCc2c[nH]c3ccccc23)c1OCc1ccccc1F, the inhibition was 39.6% (active).
In the case of Cc1cccc(NC(=O)c2cccc(C(=O)Nc3cccc(C)c3C)n2)c1C, the inhibition is reported as 36.1% (active).
